Compounds with a hit are over-represented: about 1.7% of the library has one in this group of screens.
TLR4 MyD88 comp: TLR4-MyD88 interaction inhibition in cells | HeLa CL3-4 TLR4/MyD88 BLA complementation, FRET ratio | inhibition, % at 8.4 µM | 0.18% of 200,000 active | AID 861; in the data active means inhibition above about 25%;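 further: 0% = vehicle and 100% = reference inhibitor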
TLR9-MyD88 inh: blocks human TLR9 binding to MyD88; inhibition, % at 4.98 µM; CHO BLA complementation TLR9-MyD88, CCF4 FRET ratio; Q9NR96+Q99836; 0.21% of 340,000 active;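 active means inhibition above the mean over all tested compounds plus 3 SD, cut at about 21% in these data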;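 further: 0% = DMSO only wells and 100% = clavulanate BLA inhibitor control wells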
ABCB6 inh 2: human ABCB6 transporter inhibition; Q9NP58; K562-ABCB6 porphyrin accumulation, flow cytometry, 1 h; hits give low values; fluorescence ratio to DMSO, % at 10 µM; 0.19% of 360,000 active; AID 602162;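 active means fluorescence ratio to DMSO below 75%, the collection mean minus 3 SD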;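 further: signal is porphyrin accumulated inside mitochondria; 100% equals median channel fluorescence of DMSO control wells; lower ratio means ABCB6 inhibition with less porphyrin fluorescence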
NOD2-RIPK2 inh: blocks binding of human NOD2 to RIPK2 | O43353 | CHO BLA complementation NOD2-RIPK2, CCF4 ratio | inhibition, % at 4.98 µM | 0.38% of 360,000 active; in the data active means inhibition above about 21%;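 further: 0% = vehicle only and 100% = reference blocker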
Target sequence (O43353 whole entry, looked up): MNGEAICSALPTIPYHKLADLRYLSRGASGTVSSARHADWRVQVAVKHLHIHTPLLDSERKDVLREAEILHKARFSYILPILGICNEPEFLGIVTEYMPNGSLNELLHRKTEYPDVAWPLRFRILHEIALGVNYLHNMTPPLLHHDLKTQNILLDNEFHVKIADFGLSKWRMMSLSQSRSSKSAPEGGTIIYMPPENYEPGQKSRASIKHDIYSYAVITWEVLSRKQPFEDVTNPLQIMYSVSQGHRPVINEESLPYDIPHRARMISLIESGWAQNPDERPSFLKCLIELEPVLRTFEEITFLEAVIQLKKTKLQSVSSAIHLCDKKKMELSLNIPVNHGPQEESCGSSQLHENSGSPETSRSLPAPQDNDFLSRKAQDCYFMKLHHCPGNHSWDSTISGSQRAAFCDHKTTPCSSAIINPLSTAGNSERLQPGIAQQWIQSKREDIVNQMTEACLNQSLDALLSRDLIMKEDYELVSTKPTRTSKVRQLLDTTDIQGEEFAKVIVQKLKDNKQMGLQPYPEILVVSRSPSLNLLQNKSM
Myeloid diff MLP: compounds promoting myeloid differentiation; ER-HoxA9 myeloid progenitors, lysozyme-GFP differentiation, flow cytometry; calls only at 10 µM; 1% of 360,000 active;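 active means normalized GFP-positive differentiation at or above the plate's own cutoff, the solvent-only control mean plus 3 SD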;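 further: cells exposed to compound for four days before flow analysis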
ABCB6 inh CP1: human ABCB6 transporter inhibition; shares compounds with ABCB6 inh 2; AID 602430; ratio response (% of DMSO), % at 10 µM; 700 tested, under 10 active; K562-ABCB6 porphyrin accumulation, flow cytometry, 1 h; hits give low values;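 active means repeat-averaged ratio response below 75% of DMSO, the collection mean minus 3 SD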;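 further: median porphyrin fluorescence at 575 nm with 488 nm excitation from mitochondria; lower ratio means less porphyrin signal so ABCB6 inhibition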
An asterisk follows results filed as active; i = inactive; ? = inconclusive; / = no result given.

SMILES	TLR4 MyD88 comp	TLR9-MyD88 inh	ABCB6 inh 2	NOD2-RIPK2 inh	Myeloid diff MLP	ABCB6 inh CP1
CCOCCn1c(N2CCN(c3ccc(OC)cc3)CC2)nc2c1c(=O)[nH]c(=O)n2C	-0.3	11.9	72.0*	3.0	i	99.0
COc1cccc(C(=O)N/N=C/c2ccc(OC3CSC3)cc2)c1	1.2	-12.6	99.0	-6.9	i	/
O=C(Nc1ccc2c(c1)OCO2)C1Cc2c(-c3ccc(Cl)cc3)ccnc2O1 (centres undefined)	/	/	97.0	7.9	i	97.0
O=C(Oc1ccc(N(Cc2cccs2)C2=NS(=O)(=O)c3ccccc32)cc1)c1ccccc1	-0.3	-9.3	66.0*	2.7	i	100.0
Cc1cc(=O)oc2cc(OCC(=O)Nc3ccc4[nH]c(=O)[nH]c4c3)ccc12	/	6.5	95.0	-0.6	/	/
CCn1nc(C(=O)Nc2nc(-c3ccccn3)cs2)c2ccccc2c1=O	/	-12.1	98.0	-5.2	i	/
Cc1ccc(NC(=O)c2sc3ncn(CC(=O)N4CCOCC4)c(=O)c3c2C)c(Br)c1	/	4.5	99.0	2.5	i	97.0
COc1ccc(NC(=O)c2cccc(S(=O)(=O)N3CCCCC3)c2)c(OC)c1	/	-8.4	13.0*	-9.2	i	98.0
N#Cc1cccc(NC(=O)N2CCC(c3nc4c(nnn4Cc4cccc(Cl)c4)c(=O)[nH]3)CC2)c1	4.8	-0.3	90.0	5.3	i	98.0
COc1ccccc1-c1cc2nc(NCCOc3ccccc3)ccn2n1	/	/	61.0*	8.4	i	104.0
CCCCCCC(=O)N1CCC(c2nc3c(nnn3Cc3ccccc3Cl)c(=O)[nH]2)CC1	-5.5	1.8	93.0	0.6	i	101.0
Cc1ccc2[nH]c3c(=O)n(CCN4CCOCC4)cnc3c2c1	20.9	-4.0	93.0	5.4	i	/
N#Cc1c2n(c3c(=O)n(Cc4ccccc4)cnc13)CCCC2	9.9	-6.5	55.0*	2.2	i	100.0
Clc1ccc(-c2cnnc(-c3ccccn3)n2)cc1	/	1.1	93.0	-3.6	i	/
CCCCN1C(=O)C(=O)N(CC(=O)N2CCc3ccccc32)C1=O	/	-1.0	100.0	-3.6	i	/
Cc1cccc(/C=C2\Sc3ccc(C(=O)N4CCC(C)CC4)cc3N(C)C2=O)c1	/	-18.6	13.0*	1.6	?	102.0
Cc1nn(-c2ccccc2Cl)c(Cl)c1/C=N/Nc1nc2ccccc2s1	-9.2	-1.6	66.0*	2.5	i	95.0
NS(=O)(=O)c1ccc(NC(=O)CN2CCc3ccccc3C2)cc1	/	4.3	73.0*	-4.0	i	99.0
CN(CC(=O)Nc1ccc(F)cc1)C(=O)COC(=O)COc1ccc(C#N)cc1	/	-6.7	68.0*	1.2	i	102.0
CC(C)(C)c1ccc(/C=N/OCC(=O)NCc2ccc(F)cc2)cc1	15.1	5.1	104.0	-2.0	i	/
COC(=O)c1ccc(CNC(=O)COc2ccccc2Br)o1	-3.7	0.1	32.0*	5.2	i	97.0
CC(C)Cn1c(N)c(C(=O)COC(=O)c2cnc(Cl)c(Cl)c2)c(=O)n(C)c1=O	21.9	-2.5	101.0	-2.0	i	/
COc1ccccc1C(=O)NC(=O)Cn1nc(C)c([N+](=O)[O-])c1C	/	-1.1	103.0	3.5	i	/
COCc1cc(C)nc(OC)c1C(N)=O	-16.0	2.4	105.0	3.6	i	/
Cc1nc2c(C(=O)N3CCN(C)CC3)cnn2c(C)c1Cc1ccc(Cl)cc1	4.7	-4.9	99.0	-14.8	i	100.0
SMILES	TLR4 MyD88 comp	TLR9-MyD88 inh	ABCB6 inh 2	NOD2-RIPK2 inh	Myeloid diff MLP	ABCB6 inh CP1
O=C(Nc1ccc(F)c(Cl)c1)C1Cc2c(-c3cccc(F)c3)ccnc2O1 (centres undefined)	/	/	72.0*	4.1	i	101.0
Cc1ccc(O)c(NC2=C(Cl)C(=O)N(Cc3ccccc3)C2=O)c1	-0.7	8.2	74.0*	5.1	i	107.0
O=C(C1CCCCC1)N1CCC(c2nc3c(nnn3Cc3c(F)cccc3Cl)c(=O)[nH]2)CC1	14.7	3.6	104.0	-7.9	i	101.0
O=C(O)C1CCN(S(=O)(=O)c2ccc(Cl)s2)CC1	/	8.4	94.0	-9.5	i	97.0
CN(C(=O)C1CCCC1)C1CCS(=O)(=O)C1 (centres undefined)	/	4.7	71.0*	2.2	i	99.0
COc1ccccc1N(C)S(=O)(=O)c1ccc(C(=O)N2CCCC(C(F)(F)F)C2)cc1 (centres undefined)	/	-6.7	74.0*	-2.8	i	102.0
CC(Oc1ccc(Cl)cc1Cl)c1ccnc2nc(N3CCOCC3)nn12 (centres undefined)	15.5	0.7	74.0*	0.5	i	99.0
COc1cc(NC(=O)c2sc3ncn(CC(=O)N4CCCCC4C)c(=O)c3c2C)cc(OC)c1OC (centres undefined)	/	-3.8	97.0	-3.9	i	101.0
CCCNC(=O)NC(=O)CSc1nncs1	12.4	/	98.0	-5.7	i	/
CC1CCCCN1C(=O)CCC(=O)Nc1nnc(C2CCCCC2)s1 (centres undefined)	/	-3.6	20.0*	12.9	i	102.0
COc1ccc2c(C)nc(Nc3nc(C)c(C)c(=O)[nH]3)nc2c1	-0.2	5.8	93.0	1.2	i	/
CCCCN1/C(=C/c2cccc[n+]2C)Sc2cc(NC(C)=O)ccc21	/	6.3	133.0	-13.4	i	/
Cc1coc2c1c(C)cc1oc(=O)c(Cc3ccccc3)c(C)c12	4.6	-2.5	66.0*	-5.6	i	100.0
CCOc1ccc(C(=O)C(CN2CCOCC2)c2ccccc2)cc1 (centres undefined)	0.2	-6.5	98.0	6.0	i	/
Cc1cccc(N2CCN(C(=O)CCN3C(=O)C4C5C=CC(C5)C4C3=O)CC2C)c1 (centres undefined)	4.7	5.1	67.0*	-16.1	i	96.0
COC(=O)[C@@H]1C[C@@]2(O)[C@H](O)[C@H](O)[C@H](O)C[C@H]2N1Cc1ccc(C(F)(F)F)cc1	/	-5.3	72.0*	0.7	i	100.0
Cc1cc(NC(=O)c2cc(C)on2)n(-c2ccccc2)n1	-7.4	0.6	72.0*	11.2	i	103.0
O=C(CCN1C(=O)/C(=C/c2ccccc2)SC1=S)NNC(=O)c1ccncc1	3.4	-10.0	87.0	14.1	i	/
Cc1nc2c(C(=O)N3CCCCC3)cnn2c(C)c1Cc1ccccc1F	12.2	-7.0	96.0	-8.3	i	98.0
CCOc1ccccc1N(C)C(=O)c1sc2ncn(CC(=O)N3CCCCC3C)c(=O)c2c1C (centres undefined)	/	6.3	172.0	-9.2	i	100.0
CCCCN1C(=O)C(CC(=O)NCCc2ccccn2)CC(C(=O)N(C(C)C)C(C)C)=C1C (centres undefined)	/	-9.9	92.0	-32.5	i	/
CN1OC[C@@H]2CN(C(=O)CCc3ccccc3)[C@H](c3cccc(-c4ccc(C#N)cc4)c3)C[C@@H]21	/	-3.1	100.0	2.4	i	/

From PubChem BioAssay
